For 28 compounds, Potency results are on record in PubChem BioAssay AID1460 (National Center for Advancing Translational Sciences (NCATS), 2008).

Out of some 270,000 compounds screened, about 5,800 (2.1%) were called active. Where a call stands in place of a potency, no number is given. Not shown: some 16% with an inconclusive outcome. The call rests on the fitted dose curve; in most records, active means well fitted inhibition curve with a large enough effect; inconclusive means small, poorly fitted or top-dose-only effect; inactive means flat fitted curve, though single readings scatter. Only a selection was taken, and actives are over-represented in it overall.
Potency means the concentration at half of the fitted maximal effect.

For the assay, the target named is Microtubule-associated protein tau (Homo sapiens) (UniProt P10636). Description: qHTS for Inhibitors of Tau Fibril Formation, Thioflavin T Binding. Further: nearly all actives have a fitted effect of over 55% in size. Particulars: recombinant tau K18 P301L (four-repeat tau fragment), heparin-induced fibrillization, ThT fluorescence; series mostly up to 57.4 µM. In outline: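 Heparin-induced fibrillization of the P301L-mutant K18 repeat-domain fragment of human tau was followed by ThT binding in quantitative high-throughput format.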
Microtubule-associated protein tau (Homo sapiens), sequence (P10636 561-689 P618L limits assumed): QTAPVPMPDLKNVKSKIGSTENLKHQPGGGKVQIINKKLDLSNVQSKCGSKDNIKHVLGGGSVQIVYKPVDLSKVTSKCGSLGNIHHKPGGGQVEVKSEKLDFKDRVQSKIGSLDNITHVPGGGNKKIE
For orientation: Quantitative high-throughput screening tests each substance at several concentrations.
Take `O=C(CCC1N=C2c3ccccc3N=C(SCc3ccccc3F)N2C1=O)NCCc1ccccc1` (stereo not drawn): the Potency entry is “inactive”.
Take `CCOc1ccc(/C=N/NC(=O)CSc2ccccn2)cc1O`: the Potency entry is “inactive”.
With `CCc1cnc2c(c1SCC(=O)N1CCC(C)CC1)c(=O)n(C)c(=O)n2C` the entry was “inactive”.
The result for `O=C1CSC(=S)N1/N=C/c1ccc(O)c([N+](=O)[O-])c1` reads 6.31 µM (active).
With `CN(C)CCCN(C(=O)COc1ccccc1)c1nc2c(Cl)cccc2s1` the entry was “inactive”.
In the case of `O=C(CSc1oc(-c2ccco2)nc1S(=O)(=O)c1ccccc1)c1ccc(Cl)cc1`, the Potency entry was “inactive”.
The result for `Cc1ccc(N2C(=O)S/C(=C/c3cn(C)c4ccccc34)C2=O)cc1` reads “inactive”; that for `COc1ccc(Cn2c(C(=O)O)c(CNCc3cccc(OC)c3)c3ccc(C)cc32)cc1`, “inactive”.
`Cn1sc(=O)c2cc(S(=O)(=O)NC3CC3)ccc21`: the Potency is 12.6 µM (active).
The result for `COc1ccc(C(=O)c2oc3ccccc3c2NC(=O)COc2cccc(C)c2)cc1` reads “inactive”; that for `CC(c1ccco1)N(C(=O)COc1ccccc1[N+](=O)[O-])c1ccccn1` (stereo not drawn), “inactive”.
Regarding `COc1cccc2sc(NNC(=O)c3nc4ccccc4s3)nc12`, the Potency was 7.94 µM (active).
The result for `O=c1c(NCc2cccs2)nccn1-c1ccccc1` reads “inactive”; that for `CCN(Cc1ccccc1)C(=O)c1cn(-c2cccc(OC)c2)c(=O)c2ccccc12`, “inactive”.
`CC(=O)Oc1cccc(N2C(=O)C3CC=C(Cl)CC3C2=O)c1` (stereo not drawn): the Potency entry is “inactive”.
The result for `CN(Cc1ccccc1)c1ncnc2onc(-c3ccc(F)cc3)c12` reads “inactive”; that for `CN1/C(=C\C(=O)c2oc3ccccc3c2N)C(C)(C)c2ccccc21`, “inactive”.
For `COc1cccc(C(=O)NC(=O)Nc2ccc(-c3cc(C(F)(F)F)nn3-c3ccccc3)cc2)c1`, the Potency result is “inactive”.
With `Oc1ccc(-c2csc(Nc3cccnc3)n2)cc1` the figure was 15.8 µM (active); with `COc1ccccc1CNc1nccn(-c2ccc(F)cc2)c1=O`, “inactive”.
As for `Clc1cccc(N=C2NN=C(c3ccc4c(c3)OCCO4)CS2)c1`, the Potency was 15.8 µM (active).
With `CCCCNC(=O)CSc1nc2cc3c(cc2c(=O)n1CCCCCC(=O)NCc1ccc2c(c1)OCO2)OCO3` the entry was “inactive”; with `COc1ccc(-c2nc3ccc(C(=O)NCc4ccc(C)cc4)cc3nc2-c2ccc(OC)cc2)cc1`, “inactive”.
The result for `COc1ccc(-c2nc3sc(CCNS(=O)(=O)c4ccc(F)c(C)c4)c(C)n3n2)cc1` reads “inactive”.
The result for `COc1ccccc1N1CCN(S(=O)(=O)CCNC(=O)COc2ccc(F)cc2)CC1` reads “inactive”.
In the case of `CCOC(=O)Cc1csc(NC(=O)Nc2ccccc2)n1`, the Potency entry was “inactive”.
The result for `CCOc1ccc(C(=O)Nc2ccc3nc4c(c(Nc5ccccc5OC)c3c2)CCCC4)cc1` reads 14.1 µM (active).
The result for `Cc1cccc(C)c1NC(=O)CSc1ccc([N+](=O)[O-])cn1` reads “inactive”.
